# “And” between values parts separate entries of the source, which are not always exact repeats. Identical values can stand only once. This is part of a sample that, as a whole, favours compounds with a hit. Of some 79,000 tested, about 15% had one in any assay. A number with no mark means an inactive call. The source made the active and inactive calls. Rule as the data show it: active = growth inhibition above about 70%; inactive = the rest.
# What was measured:
# [1] = NCI Yeast Anticancer Drug Screen. Data for the rad50 strain (AID 155);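 also: 0% = growth of vehicle-only cultures of the same strain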; conditions: S. cerevisiae rad50 strain growth inhibition, hits give high values; at 50.0 µM unless noted
# Method in brief: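 Readout: growth inhibition relative to vehicle-treated cultures. Compound exposure was carried out in a genetically defined yeast strain deficient in DNA damage repair.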
# [2] = NCI Yeast Anticancer Drug Screen. Data for the mec2-1 strain (AID 157); conditions: S. cerevisiae mec2-1 strain, hits give high values; at 50.0 µM unless noted
# Method in brief: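 Test agents were screened against the mec2-1 yeast strain, with defined DNA repair or cell cycle alteration. Growth was scored as inhibition against vehicle-only controls.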
# [3] = NCI Yeast Anticancer Drug Screen. Data for the sgs1 mgt1 strain (AID 161);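 also: 0% = growth of cultures given vehicle only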; conditions: S. cerevisiae sgs1 mgt1 strain, hits give high values; at 50.0 µM unless noted
# Method in brief: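 Test agents were incubated with a DNA-repair-mutant yeast strain. Growth was then read and compared against vehicle-treated controls.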
# [4] = NCI Yeast Anticancer Drug Screen. Data for the cln2 rad14 strain (AID 165);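 also: 0% = growth equal to vehicle treated cultures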; conditions: S. cerevisiae cln2 rad14 strain, hits give high values; at 50.0 µM unless noted
# Method in brief: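 Growth of compound-exposed yeast (cln2 rad14 genotype) measured and expressed as inhibition relative to vehicle.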
# [5] = NCI Yeast Anticancer Drug Screen. Data for the bub3 strain (AID 167); conditions: S. cerevisiae bub3 mutant strain, hits give high values; at 50.0 µM unless noted
# Method in brief: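 Readout: yeast growth inhibition, expressed relative to vehicle-only wells. The test organism is a mutant strain from a panel with lesions in DNA repair or checkpoint genes.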
# [6] = NCI Yeast Anticancer Drug Screen. Data for the mlh1 rad18 strain (AID 175); conditions: S. cerevisiae mlh1 rad18 strain growth inhibition, hits give high values; at 50.0 µM unless noted
# Method in brief: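 In this whole-cell yeast screen, a strain with altered DNA damage repair is challenged with compound, and its growth is measured against matched vehicle-treated controls.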
SMILES,growth inhibition [1],growth inhibition [2],growth inhibition [3],growth inhibition [4],growth inhibition [5],growth inhibition [6]
O=C(O)CN(CCCN(CC(=O)O)CC(=O)O)CC(=O)O,-5%,0.85%,-2.5%,-14%,-7.4%,-30.2%
O=C(C[n+]1ccccc1CO)c1ccc(-c2ccccc2)cc1,26.2%,-6.4%,17.2%,-4.85%,6.5%,5.4%
CC(=O)N1C(=O)c2cccc([N+](=O)[O-])c2C1=O,-1.6%,-11.9%,-9.55%,7.15%,-21.7%,11.4%
C=CCSC(=S)Nc1nc2ccc([N+](=O)[O-])cc2s1,-4.1%,8.9%,7.45%,7.8%,-10.8%,-5.9%
CCCC(=O)N(CCC(C)C)c1ccccc1,-12.6%,6.3%,2.45%,9.9%,-9.25%,-7.8%
CCC(=O)Oc1ccc(C(=O)c2ccc(OC(=O)CC)cc2)cc1,5.05%,-24.9%,13.8%,11.4%,8.05%,4.1%
CC[N+]1(CC)CCOC(=O)C1,-15.8%,-2.6%,-3.9%,22.9%,-19.4%,-26.9%
OC1(Cc2ccccc2)CCCCCC1,-2.3%,1.3%,2.15%,-64.7%,-0.95%,1.95%
Clc1ccccc1/C=N\N=C\c1ccco1,8.3%,-14.1%,-9.05%,-40.4%,-11.1%,14.4%
Nn1c(-c2ccccc2)nc2ccc(Br)cc2c1=O,0.95%,7.55%,18.5%,24.8%,7.95%,43.5%
CN1C(=O)N(c2cc(Cl)cc(Cl)c2)C(=N)C1=S,7.1%,1.75%,17.6%,-3.1%,32.5%,37.5%
CCN1CCCC(C(=O)O)(c2ccccc2)CC1 (stereo unspecified),1.75%,-11.1%,-6.2%,-39%,-1.15%,2%
CCCCN=C(N)C(N)=NCCCC,-13.8%,-4.65%,-5.7%,-28.3%,0.5%,-18.7%
c1ccc(C2Cc3ccccc3C2c2ccccc2)cc1 (stereo unspecified),9.85%,11%,22.8%,-17.8%,-7.6%,-13.3%
CCN(CC)C(=O)C1CCN(CCOc2ccccc2)CC1,-14.2%,13.2%,1.55%,-10%,-0.25%,-26%
Cc1ccccc1C(=O)NC(O)(C(F)(F)F)C(F)(F)F,2.4%,10.2%,14.6%,32.9%,16.9%,5.05%
COc1ccc(-n2c(CCC(=O)O)nc3c2C(=O)c2ccccc2C3=O)cc1,31.6%,17.6%,34%,49%,14.7%,14.2%
CC(C)(C)c1cc2c(O)c3cccc4c(=O)c5cccc6c5-c(c34)c2c(c1)c6=O,33.9%,15.1%,-26.8%,7.2%,4.8%,-11.2%
COc1ccc2c(c1)[n+](=O)c(C(=O)C/C(=N\NC(=O)C[N+](C)(C)C)C(=O)Nc1cc(Cl)ccc1Cl)c(C)n2O,-27.9%,-12.7%,-43.6%,9.3%,-23.1%,-23.4%
Cc1c2ccncc2c(C)c2c1[nH]c1ccc(O)cc12,16.9%,14.2%,43.9%,23.6%,19.5%,58.9%
O=C1Cc2c(-c3ccc(Cl)cc3)cc(-c3ccccc3)nc2-c2ccccc2N1,-16.9%,-17.8%,-10.9%,4.95%,-11.2%,-52%

SMILES,growth inhibition [1],growth inhibition [2],growth inhibition [3],growth inhibition [4],growth inhibition [5],growth inhibition [6]
O=Cc1ccc(C=O)o1,4.25%,-1.8%,28.9%,6.3%,-11.7%,14.2%
CCOC(=O)O/C(C)=C\c1ccc(Cl)cc1,2.45%,-2.65%,-12.4%,-50.4%,-34.9%,7.05%
COC(=O)c1cc2c(cc1/C=C/C=O)OCO2,-20%,-15.8%,-19.4%,-27.9%,-11%,13.8%
O=C(CO)C(O)C(O)C(O)C(O)CO (stereo unspecified),19.2% and -6.1%,4.7% and 1.6%,20.3% and 3.4%,-1.1% and -1.05%,32.5% and -3.2%,20.9% and 5.8%
COc1ccc(/C(C)=N/NC(=O)c2ccncc2)cc1OC,-9.6%,-9.9%,-18.6%,-12.7%,-40%,-4.2%
O=C(O)c1cccc(S(=O)(=O)c2ccc([N+](=O)[O-])cc2)c1,-0.25%,0.55%,4.9%,-6.15%,-5.7%,14.2%
CNC(=O)Nc1cccc(C(=O)O)c1,-0.3%,-16.8%,-11.1%,-50.9%,4.35%,4.35%
Nc1ccc(S(=O)(=O)CCS(=O)(=O)c2ccc(N)cc2)cc1,5.65%,-4.5%,0.55%,-25.1%,4.45%,0.8%
Nc1ncnc2c1c(-c1ccc(Cl)cc1)cn2-c1ccc(I)cc1,2.45%,2.45%,-17.2%,-7.4%,-1.1%,7%
COC(=O)N/N=C(/CCC(=O)Nc1ccc(C)c(C)c1)CC(=O)C(C)(C)C,-10.8%,-12.1%,8.45%,2%,19.1%,-1.9%
CC(=O)Nc1ccc(S(=O)(=O)N/N=C(/C)c2ccccc2)cc1,-8.8%,-31.8%,1.05%,1.55%,-23.4%,-23.6%
C=C1CC2(OC1=O)c1ccccc1C=Cc1ccccc12,26.8%,13.4%,55.1%,48.8%,47.5%,50.4%
O=C(ON=C1C=CC(=NOC(=O)c2ccccc2)C=C1)c1ccccc1,10.2%,-20.6%,9.35%,17.3%,1.15%,7.6%
Cc1ccc(C)c(NC(=O)c2cccc(C(=O)Nc3cc(C)ccc3C)c2)c1,-13.1%,0.45%,-4.3%,8.05%,7.95%,7%
O=C1CCc2nc(-c3ccccc3)ncc21,9.25%,0%,1.95%,-5.55%,-2.2%,-0.8%
CC1=C(N2CCOCC2)C(N2CCOCC2)C(C)C1=O (stereo unspecified),16.8%,-5.25%,-4.8%,13.7%,9.1%,3%
Cc1[nH]c2ccccc2c1/C=C/c1c[nH]c2ccccc12,22%,29.9%,27.1%,15.8%,55.5%,40.4%
C=CCSCc1ccccc1,4.55%,2.95%,-13.6%,3.8%,-2.15%,19.7%
Cc1ccc(S(=O)(=O)/C=C(/SC#N)C2CCCCC2)cc1,32.5%,90.6% (active),69.5%,17.9%,83.1% (active),79.7% (active)
C=C1C(=O)C23CC1CCC2C12CO[C@H](O)[C@H]1C(C)(C)[C@H](OC(C)=O)C[C@H]2OC3=O (stereo partly specified),4.75%,4.15%,1.8%,6.1%,0.85%,-76.2%

# — PubChem BioAssay (NCI)
